# Bioassay records from PubChem BioAssay.
# CHO-K1 Ca PAM: M1 PAM counterscreen hit in parental CHO-K1 cells; ATP EC20, Fluo-8 calcium fluorescence; 0% at ATP EC20, 100% at ATP max; AID 602247; activation, % at 3 µM; 360,000 tested, 0.02% active;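 active = activation above the run cutoff, the mean activation of all test compounds plus 3 SD, cut at about 40% in these data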;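 also: peak over basal fluorescence ratio in a 140 s read after ATP addition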
# M1 ag: activates human CHRM1 receptor. P11229. CHO-K1 hM1, Fluo-8 calcium fluorescence, agonist mode; 0% DMSO, 100% acetylcholine EC100. activation, % at 3 µM. 360,000 tested, 0.33% active. AID 588814;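 active = activation above the run's mean compound activation plus 3 SD, cut at about 16% in these data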;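 also: peak over basal fluorescence ratio within a 140 s kinetic read after compound addition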
# Target sequence (P11229 whole entry, looked up): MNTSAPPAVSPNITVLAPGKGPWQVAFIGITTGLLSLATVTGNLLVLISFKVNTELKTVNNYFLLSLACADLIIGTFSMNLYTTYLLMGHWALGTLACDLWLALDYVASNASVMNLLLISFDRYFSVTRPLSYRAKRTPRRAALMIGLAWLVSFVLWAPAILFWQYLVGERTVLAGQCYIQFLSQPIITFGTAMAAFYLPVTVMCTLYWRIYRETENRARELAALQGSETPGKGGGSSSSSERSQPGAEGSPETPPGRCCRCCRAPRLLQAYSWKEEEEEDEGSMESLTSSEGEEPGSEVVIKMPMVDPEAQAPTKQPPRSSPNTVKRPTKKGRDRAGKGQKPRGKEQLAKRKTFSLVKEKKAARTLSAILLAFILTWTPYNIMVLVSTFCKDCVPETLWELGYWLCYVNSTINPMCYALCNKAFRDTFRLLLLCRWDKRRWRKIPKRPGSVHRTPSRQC
# CHRM1 antagonist: antagonists of human M1 muscarinic receptor | P11229 | CHO-K1 hM1, Fluo-8 calcium fluorescence, ACh EC80 antagonist | inhibition, % at 3 µM | 360,000 tested, 1.3% active | AID 588852;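 active = percent inhibition above its own plate's cutoff, namely the mean of that plate's compound wells plus 3 SD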;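 also: peak over basal fluorescence ratio during 140 s after agonist addition; 0% = ACh EC80 plus DMSO and 100% = DMSO alone without agonist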
# CHO-K1 Ca ag: counter-screen for M1 agonists: effect in parental CHO-K1 cells; Fluo-8 calcium fluorescence; scaled to maximal ATP response, vehicle zero; 360,000 tested, 0.48% active; AID 602248; activation, % at 3 µM; in the data active = activation above about 15%;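 also: untransfected CHO-K1 host cells lacking M1 receptor as counterscreen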
# CHRM1 PAM: positive allosteric modulators of human M1 muscarinic receptor. P11229. CHO-K1 hM1, Fluo-8 calcium fluorescence, ACh EC20; 0% = ACh EC20, 100% = maximal ACh. activation, % at 3 µM. 360,000 tested, 0.088% active. AID 588819; in the data active = activation above about 19%, passing the limit was not always enough
# CHO-K1 Ca antag: nonselective inhibitor or artifact in parental CHO-K1 cells; ATP-induced calcium, Fluo-8 fluorescence; inhibition, % at 3 µM; 360,000 tested, 0.6% active; AID 602250;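 active = inhibition above a per-plate cutoff, the plate's mean sample inhibition plus 3 SD, cut at about 24% in these data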;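 also: 0% = DMSO plus EC80 ATP and 100% = DMSO alone without ATP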
# Active calls of the source: *. Shown are actives, neighbours in structure and some others; about 2.3% of the full set was active somewhere.
SMILES,CHO-K1 Ca PAM,M1 ag,CHRM1 antagonist,CHO-K1 Ca ag,CHRM1 PAM,CHO-K1 Ca antag
Cc1ccc(S(=O)(=O)N2CCN(C(=O)c3ccnn3C)CC2)cc1C,17,-1,-23,1,7,-19
CN(CC1CCCN(CCc2ccc(Cl)cc2)C1)C(=O)c1ccc2nc[nH]c2c1 (centres undefined),-3,-7,48*,0,-20,-1
COc1ccc(NS(=O)(=O)c2ccc(-c3coc(C)n3)cc2)cc1OC,-29,5,63*,20*,-17,50*
COc1ccc(NS(=O)(=O)c2ccc(-c3cnc(C4CC4)o3)cc2)cc1OC,-19,2,34,16*,-12,23
CC1CN(c2nc3ccccc3nc2SCC(=O)Nc2ccc(F)cc2)CC(C)O1 (centres undefined),17,-7,-2,1,-1,-8
CN(C)C(CNC(=O)CCS(=O)(=O)c1ccccc1)c1ccccc1 (centres undefined),17,-9,-7,1,7,-16
O=C(Nc1ccc(Oc2ccccc2)cc1)C1CCN(c2c3c(nc4ncnn24)CCC3)CC1,4,1,36*,3,-16,5
O=S(=O)(c1ccc(NC(=S)NC2CCCC2)cc1)N1CCCC1,-10,-7,10,4,-15,25*
O=C1C=C(N2CCCCCC2)C(=O)N1c1ccc(Cl)cc1,-1,-8,81*,1,-32,-12
COc1ccc(CN2CCC(C(=O)c3cccc(Cl)c3)CC2)cc1,9,-8,-9,1,4,-8
O=C(/C=C/c1cccc(Cl)c1)N1CCC(Cc2ccccc2)CC1,-12,-2,17,1,-10,25*
N#Cc1ccsc1NC(=O)CN(Cc1ccccc1)Cc1ccccc1,44*,-8,-8,1,9,-19
CC1CCC(C(C)C)C(OCC(O)C[N+]2(C)CCCCC2)C1 (centres undefined),-6,-6,76*,0,-23,0
CC1=C(NCCc2ccccc2)CCC1=O,19,-6,-28,1,0,-7
OC(COC(c1ccc(Cl)cc1)c1ccc(Cl)cc1)CN1CCc2ccccc2C1 (centres undefined),29,-7,4,16*,-3,-7
Cn1c(SCc2ccccc2Cl)nnc1-c1cnccn1,-6,-6,1,0,2,24*
CC1CCN(S(=O)(=O)c2cc3c4c(c2)CCN4C(=O)CC3)CC1,-3,-2,-4,1,4,5
CN(Cc1ccsc1)C(=O)CCc1nnc(CCCc2ccccc2)o1,17,-3,-9,1,7,-11
Cn1c(=O)c(NC2CCCCC2)c2c3c(cccc31)C(=O)c1ccccc1-2,3,13,16,16*,-14,11
CCC(c1ccc(O)cc1)C(CC)c1ccc(O)cc1 (centres undefined),5,-4,-2,0,-13,7
O=C(NCc1cccnc1)c1csc([C@@H]2C[C@H](O)[C@@H](CO)O2)n1,-15,-2,5,0,-3,20
CCn1c(=O)c2ccccc2n(Cc2cccc(C)c2)c1=O,-25,-1,-2,0,12,27*
Cc1ccc(S(=O)(=O)Nc2ccc(Nc3ccccc3)cc2)cc1,-8,-1,-6,0,4,8
O=C(OCc1nnc(-c2ccccc2)o1)c1ccc2ccccc2n1,-8,-5,16,0,-7,30*
CN1C[C@@H]2C(c3ccc(Cl)nc3)C3(c4cccnc4)CC2(C3)[C@H]1c1ccccc1 (some centres undefined),1,-14,54*,1,-37,-15
CN1CCN(c2ccccc2NC(=O)c2ccccc2F)CC1,20,-7,-12,2,7,-14
COc1ccc(C(=O)N/C(=C\c2ccc3c(c2)OCO3)C(=O)Nc2cccc(C(=O)O)c2)cc1,13,-3,2,1,6,-4
CC1(O)c2ccccc2C(=O)N1Cc1ccccc1 (centres undefined),-6,-7,1,-1,6,27*
COc1ccc(S(=O)(=O)N2CCN(C(=O)NCc3ccc(OC)c(OC)c3)CC2)cc1,-11,-1,-6,2,-1,-15
